Reference: PubChem BioAssay AID1345085 (National Center for Advancing Translational Sciences (NCATS), 2018)
Results filed as inconclusive are left out. Unmarked numbers belong to inactive results. Calls of active or inactive are those of the source. Calls follow the shape of the dose curve; as a rule, active = well fitted cell-killing curve with a large enough effect; inconclusive = small, poorly fitted or top-dose-only effect, or effect the other way; inactive = no such curve, though single readings can be large or run the other way.

Each compound was assayed on HeLa (assay: Confirmatory qHTS for gynecologic anti-cancer compounds from libraries of approved drugs and bioactive compounds). Details: gynecologic cancer cell panel viability, ATPlite luminescence, 48 h; series mostly up to 57.6 µM; activity change, negative = viability loss: at the top concentration.
Outline: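 Seeding 1,000 cells per well preceded overnight (16 h) attachment, after which 48 h drug treatment across 57.5 uM–0.977 nM (11 points) was applied. Remaining cellular ATP, detected by ATPlite luminescence, defined IC50.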
% is scaled to controls: 0 for no effect and ±100 for the full control effect; potency is read from the fitted curve at half-maximal effect.
Also: nearly all actives have a fitted effect of over 55% in size.

Row | SMILES | Potency | activity change, negative = viability loss [%]
1 | COc1cc(Nc2ncc(F)c(Nc3ccc4c(n3)N(COP(=O)(O)O)C(=O)C(C)(C)O4)n2)cc(OC)c1OC | 1.72 µM (active) | 
2 | COc1cccc2c1C(=O)c1c(O)c3c(c(O)c1C2=O)C[C@@](O)(C(=O)CO)C[C@@H]3O[C@H]1C[C@H](N)[C@H](O)[C@H](C)O1 | 6.85 µM (active) | 
3 | CC(=O)O[C@H]1C(=O)[C@@]2(C)[C@H]([C@H](OC(=O)c3ccccc3)[C@]3(O)C[C@H](OC(=O)[C@H](O)[C@@H](NC(=O)c4ccccc4)c4ccccc4)C(C)=C1C3(C)C)[C@]1(OC(C)=O)CO[C@@H]1C[C@@H]2O | 0.0163 µM (active) | 
4 | CCC1=CC2CN(C1)Cc1c([nH]c3ccccc13)[C@@](C(=O)OC)(c1cc3c(cc1OC)N(C)[C@H]1[C@@](O)(C(=O)OC)[C@H](OC(C)=O)[C@]4(CC)C=CCN5CC[C@]31[C@@H]54)C2 (some centres not stated) | 0.0943 µM (active) | 
5 | CNC1CCC(N(Cc2cccc(-c3ccncc3)c2)C(=O)c2sc3ccccc3c2Cl)CC1 (configuration not stated) | 27.3 µM (active) | 
6 | O=C(O)C1(Cc2cccc(Nc3nccs3)n2)CCC(Oc2cccc(Cl)c2F)CC1 (configuration not stated) | 1.22 µM (active) | 
7 | CNc1nc(Nc2ccc(C(=O)N3CCOCC3)cc2OC)ncc1Cl | 6.85 µM (active) | 
8 | CC(C)C[C@H](NC(=O)[C@H](Cc1ccccc1)NC(=O)c1cnccn1)B(O)O | 6.11 µM (active) | 
9 | CN1CCN(c2ccc(OC(F)(F)F)c(Nc3ncc4c(n3)-c3c(c(C(N)=O)nn3CCO)CC4)c2)CC1 | 0.0611 µM (active) | 
10 | COc1cc(Nc2ncc3c(n2)-c2ccc(Cl)cc2C(c2c(F)cccc2OC)=NC3)ccc1C(=O)O | 0.685 µM (active) | 
11 | Cc1cc(C(C)Nc2ccccc2C(=O)O)c2nc(N3CCOCC3)cc(=O)n2c1 (configuration not stated) | 17.2 µM (active) | 
12 | COc1cc(N2CCC(N(C)C)CC2)ccc1Nc1ncc(Cl)c(Nc2ccccc2P(C)(C)=O)n1 | 1.37 µM (active) | 
13 | COCCOc1nc(-c2ccc(Cl)c(Cl)c2)n(-c2ccc(NC(=O)CCl)cc2)n1 | 24.3 µM (active) | 
14 | CN(C)c1ccc(-c2nc3ncc(Cl)c(N4CCN(CC(=O)Nc5nccs5)CC4)c3[nH]2)cc1 | 2.37 µM (active) | 
15 | Cc1ccc(C(=O)Nc2ccc(CN3CCN(C)CC3)c(C(F)(F)F)c2)cc1C#Cc1cnc2cccnn12 | 1.72 µM (active) | 
16 | C[C@@H](Oc1cc(-c2cnn(C3CCNCC3)c2)cnc1N)c1c(Cl)ccc(F)c1Cl | 4.32 µM (active) | 
17 | COc1cc(C(=O)N2CCC(N3CCN(C)CC3)CC2)ccc1Nc1ncc2c(n1)N(C)c1ccccc1C(=O)N2C | 17.2 µM (active) | 
18 | CC1(C)[C@@H](O)CC[C@]2(C)[C@H]3C(=O)C=C4[C@@H]5C[C@@](C)(C(=O)O)CC[C@]5(C)CC[C@@]4(C)[C@]3(C)CC[C@@H]12 |  | 44.9
19 | c1nc2nc(Nc3ccc(N4CCOCC4)cc3)nc(NC3CCCCC3)c2[nH]1 | 1.88 µM (active) | 

Row | SMILES | Potency | activity change, negative = viability loss [%]
20 | CC(=O)OC12COC1CC(O)C1(C)C(=O)C(O)C3=C(C)C(OC(=O)C(O)C(NC(=O)OC(C)(C)C)c4ccccc4)CC(O)(C(OC(=O)c4ccccc4)C21)C3(C)C (configuration not stated) | 0.0097 µM (active) | 
21 | O=C1c2c(O)ccc(O)c2C(=O)c2c(NCCNCCO)ccc(NCCNCCO)c21 | 2.43 µM (active) | 
22 | Cc1cnc(Nc2ccc(CN3CCOCC3)cc2)nc1Nc1cccc(S(=O)(=O)NC(C)(C)C)c1 | 2.17 µM (active) | 
23 | CCCS(=O)c1ccc2nc(NC(=O)OC)[nH]c2c1 (configuration not stated) | 24.3 µM (active) | 
24 | NC(=O)c1cccc2cn(-c3ccc([C@@H]4CCCNC4)cc3)nc12 |  | -7.4
25 | O=C(Nc1cn[nH]c1-c1nc2ccc(CN3CCOCC3)cc2[nH]1)NC1CC1 | 0.0432 µM (active) | 
26 | CC(=O)Nc1cccc(-n2c(=O)n(C3CC3)c(=O)c3c(Nc4ccc(I)cc4F)n(C)c(=O)c(C)c32)c1 |  | -19.4
27 | CNC(=O)c1nn(C)c2c1C(C)(C)Cc1cnc(Nc3ccc(N4CCN(C)CC4)cc3)nc1-2 | 1.53 µM (active) | 
28 | CC(C)C[C@H](NC(=O)[C@@H](NC(=O)c1cccc(-c2ccccc2)n1)[C@@H](C)O)B(O)O | 24.3 µM (active) | 
29 | CN(C)CCC(CSc1ccccc1)Nc1ccc(S(=O)(=O)NC(=O)c2ccc(N3CCN(Cc4ccccc4-c4ccc(Cl)cc4)CC3)cc2)cc1[N+](=O)[O-] (configuration not stated) | 19.3 µM (active) | 
30 | Cc1cc(C(=O)N2CCN(c3cccc(Cl)c3)CC2)n(-c2ccccc2)n1 | 2.17 µM (active) | 
31 | CCS(=O)(=O)N1CCN(c2ccc(Nc3ncc(C(N)=O)c(NC4CC4)n3)cc2)CC1 | 4.85 µM (active) | 
32 | CC[C@H](CC#N)OC(=O)N[C@@H](C)c1cccc(NC(=O)Nc2ccc(-c3cnco3)c(OC)c2)c1 | 8.63 µM (active) | 
33 | Cn1cnc([N+](=O)[O-])c1Sc1ncnc2nc[nH]c12 | 4.85 µM (active) | 
34 | CC(C)Oc1ccc2c(=O)c(-c3ccccc3)coc2c1 | 21.7 µM (active) | 
35 | CC(C)(C(=O)NCC(F)(F)C(F)(F)F)C(=O)NC1C(=O)Nc2ccccc2-c2ccccc21 (configuration not stated) | 6.11 µM (active) | 
36 | CC[C@@]1(O)C(=O)OCc2c1cc1n(c2=O)Cc2cc3c(CN(C)C)c(O)ccc3nc2-1 | 8.63 µM (active) | 
37 | O=C(CCCCCCNC(=O)c1cnc(N(c2ccccc2)c2ccccc2)nc1)NO | 7.69 µM (active) | 
